Vaccinia mCherry = inhibitors of vaccinia virus infection (mCherry reporter signal) | Vaccinia virus mCherry reporter infection, fluorescence | Potency, µM (top dose mostly 36.5 µM), usual class: inhibitors | hit rate 0.63% among 310,000; calls by dose curve; tested in A549 cells; note: nearly all actives have a fitted effect of over 35% in size
Vaccinia Venus = inhibitors of vaccinia virus (Venus reporter); Vaccinia virus Venus reporter expression, fluorescence; Potency, µM (top dose mostly 36.5 µM), most hits filed as inhibitors; hit rate 0.46% among 330,000; AID 720580; calls by dose curve; tested in A549 cells; note: nearly all actives have a fitted effect of over 30% in size
HCV inh = inhibitors of hepatitis C virus infection; Huh7.5.1 HCVcc-Cre infection, luciferase reporter, 44 h; Potency, µM (highest dose often 41.8 µM), hits mostly inhibitors; hit rate 3.4% among 340,000; active = well fitted inhibition curve with a large enough effect; inconclusive = small, poorly fitted or top-dose-only effect, or another doubt; inactive = no such curve, though single readings can be large or run the other way
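HCVcc-Cre virus at an moi near 0.5 was added right after compound to cells cultured 4 h from seeding (1,000 cells/well). Luciferase activity was determined 44 h later, 15 min after substrate addition at RT.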
Hits are given with their value; 0 = inactive; ? = inconclusive; - = not tested or not shown; [ ] = dose if it differs, or a comment. Shown are actives, neighbours in structure and some others; about 3.3% of the full set was active somewhere.

SMILES	Vaccinia mCherry	Vaccinia Venus	HCV inh
CCOc1cc(/C=N/NC(=O)c2cccc([N+](=O)[O-])c2)ccc1OS(=O)(=O)c1ccccc1	-	-	8.9µM
CC(OC(=O)c1ccc2c(c1)OCO2)C(=O)NC1CCCCC1C (stereo not drawn)	0	0	?
CCN1CCN(C(=O)CCc2nc3ccccc3c(=O)[nH]2)CC1	0	0	0
Cn1c(C(=O)NCc2ccccc2)cc2oc3ccccc3c21	5µM	0	?
Cc1ccc(Sc2c(C(=O)NCc3ccccc3C)[nH]c3ccccc23)cc1	0	0	-
Cc1ccc(C)c(CSc2cn(CCNC(=O)c3ccccc3F)c3ccccc23)c1	0	0	-
Cc1ccc(S(=O)(=O)CC(=O)N2CCN(c3nc4c(F)cccc4s3)CC2)cc1	0	0	-
CCOc1ccc(NC(=O)CSc2oc(-c3cccs3)nc2S(=O)(=O)c2ccc(C)cc2)cc1	0	0	-
O=C(Nc1cccc(C(F)(F)F)c1)c1ccc(F)c(S(=O)(=O)N2CCc3ccccc3C2)c1	0	0	-
CCc1ccccc1Nc1nn2c(=O)c3ccc(C(=O)NCc4ccccc4OC)cc3nc2s1	0	0	-
CC12CCC(C)(c3nc4ccccc4nc31)C2(C)C	0	0	0
CCC(=O)c1ccc(OCC(=O)Nc2cc(S(=O)(=O)N3CCCCC3)ccc2OC)cc1	-	-	11µM
CCOC(=O)C1CCCN(S(=O)(=O)c2c(C(=O)N3CCCCC3)c(C)n(C)c2C)C1 (stereo not drawn)	0	0	0
CC(C)N(C(=S)Nc1cc(S(=O)(=O)N2CCOCC2)ccc1Cl)c1ccccc1	0	0	0
O=C(CSc1nc2ccsc2c(=O)n1Cc1ccc(C(=O)O)cc1)NCc1ccco1	0	0	0
CCOc1ccc(C2C(=O)N(C3CCCCCC3)CC(=O)N2Cc2ccccc2)cc1OC (stereo not drawn)	0	0	-
COc1ccc(/C=N/NC(=O)c2cccc([N+](=O)[O-])c2)cc1OS(=O)(=O)c1ccc(C)cc1	-	-	0
COC(=O)c1ccccc1-c1cc(C)cc2c1OC(CNC(=O)c1ccn(C)n1)C2 (stereo not drawn)	0	0	-
O=C(CCCCCn1c(=O)[nH]c2ccccc2c1=O)N1CCN(c2cccc(C(F)(F)F)c2)CC1	0	0	-
CC1CN(S(=O)(=O)c2ccc(NC(=O)c3cc(-c4ccccc4O)n[nH]3)cc2)CC(C)O1 (stereo not drawn)	-	-	8.91µM
Cc1cccc(OCC(=O)Nc2ccc3c(c2)OCO3)c1C	0	0	?
CCN(CC)S(=O)(=O)c1cccc(C(=O)N/N=C(\C)c2ccc(O)cc2O)c1	?	?	8.91µM
Cn1c(=N)n(CC(O)c2ccco2)c2ccccc21 (stereo not drawn)	0	0	0
Cc1ccc(-n2nnnc2SCC(=O)Nc2ccccc2-c2ccccc2)cc1C	0	0	?
O=C1c2cccc3c([N+](=O)[O-])ccc(c23)C(=O)N1c1ccccn1	0	0	?
SMILES	Vaccinia mCherry	Vaccinia Venus	HCV inh
COc1cc(CN2CCCC(n3cc(C(=O)N4CCCC4)nn3)C2)cc(OC)c1 (stereo not drawn)	0	0	-
COC(=O)c1cc2c(ccn2-c2ccc(F)cc2)n1CC(C)C	-	-	11µM
CCN(CC)c1nc(Nc2ccc([N+](=O)[O-])cc2)nc(N(CC)CC)n1	-	-	11µM
C=CCc1ccc(OCCOCCN(C)C)c(OC)c1	0	0	0
COc1ccccc1CNS(=O)(=O)c1cccs1	-	-	0
CCN(CC)S(=O)(=O)c1cccc(-c2nnc(SCCOc3ccccc3C)o2)c1	-	-	12.6µM
C=C1CCC[C@]2(C)C[C@H]3OC(=O)C(CNC(C)CC)[C@H]3CC12 (stereo partly drawn)	-	-	0
CN(C)c1ccc(/C=C/c2nc3ccccc3s2)c(Cl)c1	0	0	-
COc1ccc(CNCCC(c2ccccc2)c2ccc3c(c2)OCO3)cc1 (stereo not drawn)	?	?	10µM
CCc1cccc(NC(=O)c2ccc3c(=O)n4nc(Nc5ccccc5OC)sc4nc3c2)c1	4µM	4µM	-
CCSc1nc2c(c(=O)n(C)c(=O)n2C)n1Cc1ccc(Cl)cc1	0	0	?
c1ccc(-c2csc3ncnc(NCCN4CCOCC4)c23)cc1	0	?	11µM
Cc1cc(C)c(C(=O)NCc2nc(-c3cccc(NC(=O)C4CCCN(C)C4)c3)oc2C)[nH]1 (stereo not drawn)	0	0	-
CC1(COS(N)(=O)=O)CCCCC1	0	0	?
O=C(Nc1ccc2ccccc2c1)c1cccnc1	0	0	?
O=C(COC(=O)c1ccc2[nH]c3c(c2c1)CCCC3)Nc1ccccc1	0	0	13µM
O=C(COc1ccc(Cl)cc1)Nc1cccc(-c2ccc(N3CCOCC3)nn2)c1	0	0	?
CCc1cc[n+](C2=C([O-])c3ccccc3C(=O)/C2=N\S(=O)(=O)c2cccs2)cc1	?	?	5µM
CC(C)(C)c1ccc(C(=O)Nc2ccc(CN3CCS(=O)(=O)CC3)cc2)cc1	0	0	5.6µM
Cc1cc2c(c(-c3cnccn3)c1)OC(CNC(=O)c1cc(C(C)C)[nH]n1)C2 (stereo not drawn)	0	0	-
O=S(=O)(NCc1nc2cccnc2n1Cc1ccccc1)c1ccc2c(c1)CCCC2	0	0	-
CCCn1c(C(=O)OC)cc2c1ccn2-c1ccc(F)cc1	-	-	32µM
CC(=O)Nc1ccc(NS(=O)(=O)c2ccc3[nH]c4c(c3c2)CCCCC4)cc1	?	7.9µM	-
COc1ccc(CNCCCSc2ncccn2)cc1OC	-	-	0
CCOC(=O)c1cc2c(=O)n3ccccc3nc2n(CCOC)c1=NC(=O)c1c(-c2ccccc2Cl)noc1C	0	0	-
SMILES	Vaccinia mCherry	Vaccinia Venus	HCV inh
CN(c1ccc(C(=O)N/N=C/c2cccc([N+](=O)[O-])c2)cc1)S(=O)(=O)c1ccccc1	0	0	13µM
C/C=C(/C)C(=O)O[C@@H]1[C@H](OC(=O)C=C(C)C)c2c(ccc3ccc(=O)oc23)OC1(C)C	0	?	0[8.37 µM]
CC(C)(C)NC(=O)COC(=O)CNC(=O)C1CCCCC1	0	0	-
COCCn1nnnc1C(c1cccs1)N1CCN(c2nc3ccccc3s2)CC1 (stereo not drawn)	?	0	?
Cc1ccc(C)c(NC(=S)N(CCN(C)C)C(C)c2ccccn2)c1 (stereo not drawn)	0	0	0
FC(F)(F)c1cccc(Nc2nc3nonc3nc2Nc2ccc(Cl)cc2)c1	2µM	1.8µM	-
CCOc1ccc(S(=O)(=O)NCC(c2ccco2)S(=O)(=O)c2ccc(F)cc2)cc1 (stereo not drawn)	0	0	-
C#Cc1cccc(C(=O)NCc2nc(-c3ccccc3NC(=O)C3CCCO3)oc2C)c1 (stereo not drawn)	0	0	-
Nc1nc(=O)n(C2OC(CO)C(O)C2O)cc1F (stereo not drawn)	2µM	0	-
Oc1[nH]c2ccccc2c1N=Nc1ccccn1	0	0	0
C=C/C(C)=C/CC1C(=C)CCC2C(C)(C(=O)O)CCCC12C (stereo not drawn)	0	0	0
CCN(CC)S(=O)(=O)c1ccc2c(c1)nc(CN(C)C(=O)Nc1ccc(C)c(F)c1)n2C	0	0	-
CCCCc1ccc(NC(=O)N2CCN(c3cc(C)nc4ccccc34)CC2)c(C)c1	-	-	6.3µM
CN(C)CC(CCC(CN(C)C)C(=O)c1ccccc1)C(=O)c1ccccc1 (stereo not drawn)	?	11µM	?
CC1CN(C(=O)CCC(=O)Nc2cc(F)ccc2F)c2ccccc2S1 (stereo not drawn)	0	0	-
O=C(CCCn1c(=S)[nH]c2cc3c(cc2c1=O)OCO3)N1CCN(c2ccc(Cl)cc2)CC1	-	-	13µM
O=C(Cc1cccc(NC(=O)C2CCCN(C(=O)c3ccccc3)C2)c1)Nc1ccc(C(=O)N2CCOCC2)cc1 (stereo not drawn)	0	0	0
O=S(=O)(c1ccc(NC(=S)NCCC(c2ccccc2)c2ccccc2)cc1)N1CCOCC1	10µM	11µM	?
CN1CCc2nc(SCC(=O)Nc3ccc(Cl)cc3)c(C#N)cc2C1	-	0	?
O=C(COC(=O)c1cc(S(=O)(=O)N2CCCCC2)ccc1N1CCOCC1)c1ccc(Cl)cc1	0	0	?
CCCCCCN1CC(O)=C(c2ccccc2)C1=N	-	0	0
COc1ccc2cc(C(=O)NCc3ccc4c(c3)CCN4C(=O)c3ccc(F)cc3)[nH]c2c1	0	0	-
Cn1c(=O)c2c(nc(SCCN3CCCCC3)n2Cc2ccc(Cl)cc2)n(C)c1=O	?	0	35.5µM
COc1cc(C(=O)Nc2ccc(NC(=O)c3cccc(Cl)c3)nc2)cc(OC)c1OC	?	0	3.98µM
O=C(Nc1nc2c(cc3c4c(cccc42)CC3)s1)c1ccccc1Cl	0	0	6.3µM
CCC[C@H](CN[C@@H](CNC)[C@H](C)CC)NCCc1cc(C(F)(F)F)cc(C(F)(F)F)c1	?	20µM	?
